Rce1 inhib: yeast Rce1p protease inhibitors, primary screen, biochemical, fluorescence, cell-free homogeneous | yeast membranes, quenched prenylated peptide cleavage fluorescence | calls only | 290,000 tested, 0.27% active | AID 2563, 2010;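 active = fall in fluorescence gain of 50% or more versus controls, with final raw signal at or below 3038400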;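 note: plate controls were neutral control wells for no effect and wells lacking membranes for full effect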
ANO1 activ: TMEM16A chloride channel activators or potentiators, primary screen, cell-based, HTS. Anoctamin-1 (Mus musculus), Q8BHY3. HEK293 TMEM16A/YFP-H148Q/I152L, iodide quench fluorescence; stronger effect = lower value. B-score at 10 µM. 340,000 tested, 0.3% active. AID 623877, 2012;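 active = fluorescence-ratio B-score plate-corrected deviation score at least 3 library SD below zero, with starting fluorescence score within 5 deviations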;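 note: channel opened by trigger with iodide after compound preincubation; score built on the fluorescence ratio of max minus min over baseline; more negative score means more quench and so TMEM16A activation or potentiation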
Kir21 inh: inhibitors of mouse Kir2.1 inward-rectifier potassium channel | Inward rectifier potassium channel 2 (Mus musculus), P35561 | HEK293-Kir2.1, FluxOR thallium flux fluorescence; stronger effect = lower value | B-score at 10 µM | 310,000 tested, 0.85% active | AID 1672, 2009;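 active = fluorescence ratio B-score at or below minus 3 SD of library scores, with starting-brightness B-score within 2 SD, cut at about -4.2 in these data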;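 note: channel flux triggered by added potassium and thallium sulfate stimulus; B-score of peak minus minimum fluorescence over baseline after thallium stimulus; more negative B-score means stronger Kir2.1 block with less thallium influx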
CHT PAM: CHT positive allosteric modulators, primary screen, cell-based, membrane potential dye, choline EC20; 310,000 tested, 0.49% active; High affinity choline transporter 1 (Homo sapiens), Q9GZV3; CHT-expressing cells; stronger effect = higher value; LV-AA mutant CHT in HEK293 cells; B-score at 10 µM;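 active = initial fluorescence not abnormally high and integrated response B-score, plate-corrected, over 3 SD above library mean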
Target sequence (Q9GZV3 whole entry, looked up): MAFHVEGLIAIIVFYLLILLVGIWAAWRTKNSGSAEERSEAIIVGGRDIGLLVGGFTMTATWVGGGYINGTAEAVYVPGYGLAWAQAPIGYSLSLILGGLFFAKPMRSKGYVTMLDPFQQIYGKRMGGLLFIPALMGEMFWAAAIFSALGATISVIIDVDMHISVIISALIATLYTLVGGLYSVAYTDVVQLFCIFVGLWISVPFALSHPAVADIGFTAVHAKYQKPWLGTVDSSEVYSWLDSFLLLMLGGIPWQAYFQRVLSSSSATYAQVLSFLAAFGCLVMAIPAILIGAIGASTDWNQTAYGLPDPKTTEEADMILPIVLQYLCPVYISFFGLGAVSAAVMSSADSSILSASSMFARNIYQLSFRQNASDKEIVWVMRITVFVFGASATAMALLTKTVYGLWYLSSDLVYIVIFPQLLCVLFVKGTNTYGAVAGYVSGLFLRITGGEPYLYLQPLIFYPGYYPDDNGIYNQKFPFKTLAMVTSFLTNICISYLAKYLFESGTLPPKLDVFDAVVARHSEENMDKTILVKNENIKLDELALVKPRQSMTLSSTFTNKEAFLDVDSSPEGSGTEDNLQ
ANO1 block: TMEM16A chloride channel inhibitors, primary screen, cell-based, HTS; 310,000 tested, 1.2% active; normalized B-score (activity score, 25-100; higher = stronger inhibition) at 10 µM; HEK293 TMEM16A/YFP iodide influx fluorescence, ionomycin;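 active = ratio plate-corrected score three or more library SD toward inhibition, starting fluorescence score within five deviations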;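 note: score derived from kinetic fluorescence span divided by baseline fluorescence per well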
CHT block: inhibitors of human choline transporter CHT. High affinity choline transporter 1 (Homo sapiens), Q9GZV3. CHT-expressing cells, membrane potential dye, choline response; stronger effect = lower value. B-score at 10 µM. 310,000 tested, 0.86% active. AID 488975, 2010;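 active = B-score over 3 SD under the library average, and starting fluorescence ratio not unusually high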;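 note: choline stimulus applied at its EC90 after an EC20 pre-addition; B-score computed on integrated fluorescence ratio after choline addition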
CHT act confirm: CHT activators, confirmation, cell-based, membrane potential dye, duplicate; shares compounds with CHT PAM; CHT-expressing cells, membrane potential dye fluorescence (FDSS); % of choline EC20–EC90 response window; HEK293 expressing CHT LV-AA mutant; choline added at its EC20; activation, % at 10 µM; 2,500 tested, 91% active; AID 504833, 2011;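 active = primary screen active, with duplicate mean activation above negative control mean plus 3 SD, cut at about 11% in these data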
HEK293 MP dye: membrane potential response in parental HEK293 cells, counter-screen for CHT activator project, cell-based, membrane potential dye; shares compounds with CHT PAM; membrane potential dye fluorescence (FDSS); measured after EC20 choline addition; ratio readout change at 10 µM, hits read low; 2,500 tested, 62% active; AID 623908, 2012;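 active = duplicate-averaged ratio beyond 3 SD from buffer wells, up or down, though filed actives are nearly all decreases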
The depositor's hits bear a star. The list is not random: actives were taken first. Their share in the collection is about 3.2%.

O=C(c1cccs1)N1CCN(C(=O)c2cccs2)C1=S was read as ANO1 activ inactive.
For Cn1c(N)c(C(=O)COC(=O)CNS(=O)(=O)c2cccc(Cl)c2)c(=O)n(C)c1=O the results were Rce1 inhib inactive, ANO1 activ inactive, Kir21 inh -1.1, CHT PAM inactive, ANO1 block inactive and CHT block inactive.
For c1coc(CSSCc2ccco2)c1 the results were ANO1 activ inactive.
Screening Cc1cc(N2CCN(C(=O)Nc3ccc(F)cc3F)CC2)c2ccccc2n1 returned Rce1 inhib inactive, ANO1 activ inactive, Kir21 inh -1.27, CHT PAM 6.57*, ANO1 block inactive, CHT block inactive, CHT act confirm 53.0* and HEK293 MP dye -70.6*.
For CCN(Cc1ccncc1)C(=O)c1cccc(S(=O)(=O)N2CCCCC2)c1 the results were ANO1 activ inactive.
For Nc1c2c(nc3c1CCC3)CCCC2 the results were Rce1 inhib inactive, Kir21 inh 0.69, CHT PAM 12.4*, ANO1 block inactive, CHT block inactive, CHT act confirm 44.5* and HEK293 MP dye -70*.
Screening O=C(CCCN1C(=O)/C(=C\c2cccc(Br)c2)SC1=S)Nc1cccnc1 returned Rce1 inhib inactive, ANO1 activ inactive, Kir21 inh -0.46, CHT PAM inactive, ANO1 block inactive and CHT block inactive.
Cc1cc(C)nc(/N=C(\N)N2CCCCC2)n1 was read as Rce1 inhib inactive, ANO1 activ inactive, Kir21 inh 0.98, CHT PAM 6.89*, ANO1 block inactive, CHT block inactive, CHT act confirm 52.0* and HEK293 MP dye -41.1*.
`Cc1ccc(S(=O)(=O)CCC(=O)OCn2nnc3ccccc3c2=O)cc1` gave Rce1 inhib inactive, ANO1 activ inactive, Kir21 inh -2.11, CHT PAM inactive, ANO1 block inactive and CHT block inactive.
CCOc1cc(-c2sc(Nc3ccc(CC)cc3)n[n+]2-c2ccccc2)ccc1OC was read as ANO1 activ inactive, CHT PAM inactive, ANO1 block inactive, CHT block inactive, CHT act confirm 41.6* and HEK293 MP dye inactive.
Screening CCCCn1c2c(c(=N)c3c1CCC3)CCC2 returned ANO1 activ inactive, CHT PAM 7.4*, ANO1 block inactive, CHT block inactive, CHT act confirm 34.6* and HEK293 MP dye -51.6*.
Screening Nc1nc(N2CCN(C(=O)c3ccco3)CC2)nc2ccccc12 returned Rce1 inhib active, ANO1 activ inactive, Kir21 inh -1.05, CHT PAM 6.44*, ANO1 block inactive, CHT block inactive, CHT act confirm 57.0* and HEK293 MP dye -57.9*.
For Cc1sc2nc(CN3CCCC3)nc(NCc3ccncc3)c2c1C the results were Rce1 inhib inactive, ANO1 activ inactive, Kir21 inh -0.96, CHT PAM 6.32*, ANO1 block inactive, CHT block inactive, CHT act confirm 32.5* and HEK293 MP dye -34*.
`CCN1CCN(c2cc(N3CCN(C(=O)c4ccco4)CC3)c3c4c(onc24)-c2ccccc2C3=O)CC1` gave Rce1 inhib inactive, ANO1 activ inactive, Kir21 inh -1.88, CHT PAM inactive, ANO1 block inactive, CHT block inactive, CHT act confirm 25.0* and HEK293 MP dye -52.1*.
CN(C)S(=O)(=O)n1cc(/C=C(\NC(=O)c2ccccc2F)C(=O)N2CCOCC2)c2ccccc21 was read as Rce1 inhib inactive, ANO1 activ inactive, Kir21 inh 0.01, CHT PAM inactive, ANO1 block inactive and CHT block inactive.
`Cc1ccccc1C(=O)N1CCCC(CCC(=O)N2CCN(c3ccccn3)CC2)C1` (configuration not stated) gave Rce1 inhib inactive, ANO1 activ inactive, Kir21 inh -0.49, CHT PAM inactive, ANO1 block inactive and CHT block inactive.
Screening Cc1ccc(N=C(NOCc2ccc(Cl)cc2Cl)c2nonc2N)c(C)c1 returned Rce1 inhib inactive, ANO1 activ inactive, Kir21 inh 0.26, CHT PAM 8.79*, ANO1 block inactive, CHT block inactive, CHT act confirm 28.3* and HEK293 MP dye inactive.
O=C(CN1C(=O)NC2(CCc3ccccc32)C1=O)Nc1ccccc1C(F)(F)F (configuration not stated) was read as ANO1 activ inactive.
Screening NCCCCCC(=O)Nc1ccncc1 returned Rce1 inhib inactive, ANO1 activ inactive, Kir21 inh -0.64, CHT PAM inactive, ANO1 block inactive, CHT block inactive, CHT act confirm 17.8* and HEK293 MP dye -35*.
CCN(CC)c1ccc(-c2nc3cnccc3n2C)cc1 was read as Rce1 inhib inactive, ANO1 activ inactive, Kir21 inh -0.06, CHT PAM 10.3*, ANO1 block inactive, CHT block inactive, CHT act confirm 32.5* and HEK293 MP dye -49.1*.
Screening N#Cc1cc([N+](=O)[O-])ccc1NC(=O)CSc1n[nH]c(=O)[nH]c1=O returned ANO1 activ inactive.
`C[n+]1cccc2ccc3c(c21)OC(N)=C(C#N)C3c1ccccc1` (configuration not stated) gave Rce1 inhib inactive, ANO1 activ inactive, Kir21 inh 1.33, CHT PAM 10*, ANO1 block inactive, CHT block inactive, CHT act confirm 72.2* and HEK293 MP dye -79.8*.
